# In PubChem BioAssay (NCATS):
# Results filed as inconclusive are left out. Calls of active or inactive are those of the source. Unless noted, the call rests on the fitted dose curve.
# Assays:
# [1] = qHTS assay for small molecule agonists of retinoid X receptor alpha signaling (AID 588544); conditions: HEK293T RXRa-UAS-bla, beta-lactamase reporter, 18 h; 530 nm emission;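 on activation: 0% = DMSO basal wells and 100% = reference agonist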
# [2] = biological target: Retinoic acid receptor RXR-alpha (Homo sapiens) (UniProt P19793); assay: as above; conditions: HEK293T RXRa-UAS-bla, beta-lactamase reporter, 18 h; series mostly up to 76.7 µM
# Retinoic acid receptor RXR-alpha (Homo sapiens), sequence (P19793 whole entry, looked up): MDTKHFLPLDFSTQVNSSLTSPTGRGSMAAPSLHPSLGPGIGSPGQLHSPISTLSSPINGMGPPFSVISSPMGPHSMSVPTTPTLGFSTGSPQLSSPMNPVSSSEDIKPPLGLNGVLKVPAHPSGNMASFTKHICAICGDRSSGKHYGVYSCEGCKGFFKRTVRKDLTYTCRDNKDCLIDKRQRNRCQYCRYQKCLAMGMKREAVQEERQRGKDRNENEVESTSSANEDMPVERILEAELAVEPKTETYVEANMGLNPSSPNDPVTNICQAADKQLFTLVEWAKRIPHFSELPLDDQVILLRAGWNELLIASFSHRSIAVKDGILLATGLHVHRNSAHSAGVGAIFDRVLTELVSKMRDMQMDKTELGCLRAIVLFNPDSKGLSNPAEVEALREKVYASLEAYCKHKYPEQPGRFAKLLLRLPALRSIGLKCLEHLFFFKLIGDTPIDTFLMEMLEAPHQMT
# [3] = qHTS assay for small molecule antagonists of retinoid X receptor alpha signaling (AID 588546; active means well fitted inhibition curve with a large enough effect in the signal ratio, with a control signal flat, not every such curve was filed as active; the % refers to the signal ratio;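 further: cells stimulated with 9-cis-retinoic acid as agonist; on the % scale 0 is the no-effect control and ±100 the full control effect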); conditions: HEK293T RXRa-UAS-bla, beta-lactamase ratio, antagonist mode; measured here: W530 green channel, cytotoxicity proxy
# Summary of the method: (§1)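 Beta-lactamase reporter inhibition, read as CCF4 fluorescence ratio (ex 405, em 460/530 nm) after 2 h at RT. HEK293T UAS-bla cells, 2500/well, were stimulated with 9-cis-RA at 500 or 100 nM final alongside test compound for 18 h at 37 C.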
# [4] = biological target: Retinoic acid receptor RXR-alpha (Homo sapiens) (UniProt P19793); assay: as above; conditions: HEK293T RXRa-UAS-bla, beta-lactamase ratio, antagonist mode
# Summary of the method: as §1
# [5] = qHTS assay for small molecule agonists of the antioxidant response element (ARE) signaling pathway (AID 651741; active means well fitted activation curve with a large enough effect in the signal ratio; the % refers to the signal ratio; further: potency means the concentration at half of the fitted maximal effect); conditions: HepG2 ARE-bla reporter, beta-lactamase FRET ratio, 16 h; series mostly up to 96 µM
# Summary of the method: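 Agonist activity is measured as ARE-driven beta-lactamase expression in a stable HepG2 reporter line, using 16 h compound treatment at 37 C and a FRET substrate fluorescence readout after 2 h.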
compound,measurement,setting,value
Cc1ccc2cc3c(ccc4ccccc43)c3c2c1CC3,max response,[1],0.698%
same,outcome,[2],inactive
same,max response,[3],24.7%
same,max response,[4],-30.8% (inactive)
same,Potency,[5],2.17 µM (active)
